Test results as given in PubChem BioAssay (NCATS).
Results filed as inconclusive are left out. Entries that show only a call come without a potency. Active and inactive are the calls of the source. Unless noted, the call rests on the fitted dose curve; in most records, active means well fitted curve in the direction sought with a large enough effect; inconclusive means small, poorly fitted or top-dose-only effect, or another doubt; inactive means no such curve, though single readings can be large; an effect the other way counts as inactive or inconclusive.

Experiments:
[1] = P-glycoprotein substrates identified in KB-8-5-11 adenocarcinoma cell line, qHTS therapeutic library screen (AID 1346987); further: nearly all actives have a fitted effect of over 65% in size; further: potency means the concentration at half of the fitted maximal effect
Procedure, shortened: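 Steps: plate 500 KB-8-5-11 cells/well in DMEM + 10% FCS (colchicine removed); pin compounds in dose-response; incubate 72 h, 37 degree C, 5% CO2; add CellTiter-Glo, 5 min; read luminescence.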

[2] = target: Atrial natriuretic peptide receptor 1 (Homo sapiens) (UniProt P16066); assay: Natriuretic polypeptide receptor (hNpr1) antagonism - Pilot screen (AID 1347049; calls by dose curve;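 further: agonist-evoked cGMP luminescence read 20 min after hNppA addition; series mostly up to about 58 µM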)
Chain of Atrial natriuretic peptide receptor 1 (Homo sapiens) (P16066 whole entry, looked up): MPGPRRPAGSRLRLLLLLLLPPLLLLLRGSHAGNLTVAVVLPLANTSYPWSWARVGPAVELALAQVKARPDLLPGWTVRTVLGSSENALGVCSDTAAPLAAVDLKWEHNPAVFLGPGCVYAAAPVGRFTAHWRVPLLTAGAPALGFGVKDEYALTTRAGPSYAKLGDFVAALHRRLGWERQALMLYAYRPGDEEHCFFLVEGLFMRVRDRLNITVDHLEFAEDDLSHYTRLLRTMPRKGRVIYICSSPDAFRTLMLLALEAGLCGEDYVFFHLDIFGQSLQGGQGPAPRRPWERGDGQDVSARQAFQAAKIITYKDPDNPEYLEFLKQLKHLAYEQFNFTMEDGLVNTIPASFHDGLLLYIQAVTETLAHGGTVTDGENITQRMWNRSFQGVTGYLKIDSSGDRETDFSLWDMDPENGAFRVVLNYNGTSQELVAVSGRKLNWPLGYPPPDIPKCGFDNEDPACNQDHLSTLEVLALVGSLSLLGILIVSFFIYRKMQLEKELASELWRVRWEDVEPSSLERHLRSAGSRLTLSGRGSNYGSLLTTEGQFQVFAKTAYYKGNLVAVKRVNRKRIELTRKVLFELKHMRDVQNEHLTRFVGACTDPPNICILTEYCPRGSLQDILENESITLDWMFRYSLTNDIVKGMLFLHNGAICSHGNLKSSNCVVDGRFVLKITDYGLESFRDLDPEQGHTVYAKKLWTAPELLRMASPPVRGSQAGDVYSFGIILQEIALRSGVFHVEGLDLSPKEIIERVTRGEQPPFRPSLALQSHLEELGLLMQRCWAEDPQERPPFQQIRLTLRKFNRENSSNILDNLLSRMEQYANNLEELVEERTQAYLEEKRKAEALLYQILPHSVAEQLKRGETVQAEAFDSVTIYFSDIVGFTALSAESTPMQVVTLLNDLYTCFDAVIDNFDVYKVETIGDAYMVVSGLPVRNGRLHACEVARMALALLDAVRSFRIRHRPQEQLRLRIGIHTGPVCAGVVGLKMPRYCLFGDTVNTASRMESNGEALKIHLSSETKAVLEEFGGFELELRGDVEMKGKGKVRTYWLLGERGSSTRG
Procedure, shortened: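 Readout is cGMP-driven firefly luciferase luminescence in HEK293 cells carrying hNpr1 and a PDE5-domain GloSensor, read before and 20 min after 0.1 nM hNppA stimulation. Cells had 2% substrate reagent for 2 h and test compound for 30 min.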

[3] = NS1 protein of Zika virus - qHTS assay to identify small molecule inhibitors in human HEK 293 cells (AID 1347053); further: nearly all actives have a fitted effect of over 55% in size; further: potency means the concentration at half of the fitted maximal effect
Procedure, shortened: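 Inhibition of NS1 expression was scored in HEK 293 cells given compound 1 h ahead of MR766 virus (MOI = 0.5). Following 24 h at 37 C, two anti-NS1 antibodies generated a TR-FRET signal, scaled between uninfected and infected controls.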

[4] = target: Parathyroid hormone/parathyroid hormone-related peptide receptor (Homo sapiens) (UniProt Q03431); assay: qHTS for PTHR1 Agonists: Optimization Screen against the NCGC LOPAC library (AID 1347079);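 further: GloSensor cAMP luminescence in HEK-293 GP2 cells expressing human PTHR1 with IBMX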
Chain of Parathyroid hormone/parathyroid hormone-related peptide receptor (Homo sapiens) (Q03431 whole entry, looked up): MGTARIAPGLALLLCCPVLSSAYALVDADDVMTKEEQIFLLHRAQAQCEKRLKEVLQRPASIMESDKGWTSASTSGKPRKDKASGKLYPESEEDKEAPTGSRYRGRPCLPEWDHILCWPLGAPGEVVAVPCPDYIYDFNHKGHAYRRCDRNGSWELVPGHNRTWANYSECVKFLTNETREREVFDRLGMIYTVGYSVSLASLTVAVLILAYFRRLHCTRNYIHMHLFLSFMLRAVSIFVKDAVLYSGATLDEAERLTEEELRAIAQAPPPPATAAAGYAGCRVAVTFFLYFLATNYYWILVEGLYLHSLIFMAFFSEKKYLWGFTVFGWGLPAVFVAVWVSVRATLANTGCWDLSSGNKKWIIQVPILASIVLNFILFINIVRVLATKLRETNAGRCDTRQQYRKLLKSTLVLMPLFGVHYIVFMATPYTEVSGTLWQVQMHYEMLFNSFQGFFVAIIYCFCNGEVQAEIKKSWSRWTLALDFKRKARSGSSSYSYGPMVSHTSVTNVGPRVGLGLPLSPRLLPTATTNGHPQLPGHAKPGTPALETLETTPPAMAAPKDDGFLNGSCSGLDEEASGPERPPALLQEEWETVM
Procedure, shortened: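 Agonist readout: GloSensor cAMP luminescence, read after 15 min at room temperature. HEK-293-derived GP2 line carries PTHR1; compounds tested as a titration for 1 hr at 37C in presence of IBMX. M-PTH (1-15) served as control.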

[5] = qHTS for Inhibitors of the Functional Ribonucleoprotein Complex (vRNP) of Lassa (LASV) Arenavirus: LASV Primary Screen - GLuc reporter signal (AID 1347082; calls by dose curve; tested in HEK293 reporter line; further: nearly all actives have a fitted effect of over 60% in size; further: potency means the concentration at half of the fitted maximal effect)
[6] = qHTS for Inhibitors of the Functional Ribonucleoprotein Complex (vRNP) of Lassa (LASV) Arenavirus: Viability assay - alamar blue signal for LASV Primary Screen (AID 1347083; calls by dose curve; tested in HEK293 reporter line; further: nearly all actives have a fitted effect of over 80% in size; further: potency means the concentration at half of the fitted maximal effect)
[7] = qHTS for Inhibitors of the Functional Ribonucleoprotein Complex (vRNP) of Lymphocytic Choriomeningitis Arenaviruses (LCMV): Viability assay - alamar blue signal for LCMV Primary Screen (AID 1347085; calls by dose curve; tested in HEK293 reporter line; further: nearly all actives have a fitted effect of over 80% in size; further: potency means the concentration at half of the fitted maximal effect)
[8] = target: Nucleoprotein (Lymphocytic choriomeningitis virus (strain Armstrong)) (UniProt P09992); assay: qHTS for Inhibitors of the Functional Ribonucleoprotein Complex (vRNP) of Lymphocytic Choriomeningitis Arenaviruses (LCMV): LCMV Primary Screen - GLuc reporter signal (AID 1347086; calls by dose curve; further: nearly all actives have a fitted effect of over 70% in size; further: potency means the concentration at half of the fitted maximal effect)
Chain of Nucleoprotein (Lymphocytic choriomeningitis virus (strain Armstrong)) (P09992 whole entry, looked up): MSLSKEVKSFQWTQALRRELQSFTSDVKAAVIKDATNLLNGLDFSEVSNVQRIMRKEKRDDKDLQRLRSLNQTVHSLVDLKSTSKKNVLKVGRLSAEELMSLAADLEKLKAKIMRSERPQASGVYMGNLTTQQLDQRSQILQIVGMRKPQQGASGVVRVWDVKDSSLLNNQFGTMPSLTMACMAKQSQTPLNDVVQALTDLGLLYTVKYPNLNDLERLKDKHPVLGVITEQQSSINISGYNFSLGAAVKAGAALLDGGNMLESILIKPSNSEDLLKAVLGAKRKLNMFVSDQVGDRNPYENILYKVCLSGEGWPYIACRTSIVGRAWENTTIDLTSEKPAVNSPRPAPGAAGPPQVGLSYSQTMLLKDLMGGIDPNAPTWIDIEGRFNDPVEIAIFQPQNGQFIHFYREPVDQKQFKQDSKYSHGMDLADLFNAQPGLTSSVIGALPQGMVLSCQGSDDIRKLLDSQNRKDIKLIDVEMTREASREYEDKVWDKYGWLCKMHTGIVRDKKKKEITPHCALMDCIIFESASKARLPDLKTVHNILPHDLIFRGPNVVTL

[9] = qHTS of pediatric cancer cell lines to identify multiple opportunities for drug repurposing: Primary screen for TC32 cells (AID 1347089); further: nearly all actives have a fitted effect of over 60% in size; further: potency means the concentration at half of the fitted maximal effect
Procedure, shortened: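 In the primary qHTS, MIPE compounds were tested at 11 concentrations (0.78 nM to 46 µM) and NPC compounds at 8 (0.59 nM to 46 µM) on TC32 cells for 48 h. CellTiter-Glo luminescence gave viability.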

[10] = qHTS of pediatric cancer cell lines to identify multiple opportunities for drug repurposing: Primary screen for DAOY cells (AID 1347090); further: nearly all actives have a fitted effect of over 55% in size; further: potency means the concentration at half of the fitted maximal effect
Procedure, shortened: (§1)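 Cell viability, CellTiter-Glo luminescence; 500-1,000 cells/well, 8- or 11-point titration, 48 h compound exposure at 37 degrees C, 5% CO2. Controls: DMSO neutral, bortezomib 2.3 µM final as positive.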

[11] = qHTS of pediatric cancer cell lines to identify multiple opportunities for drug repurposing: Primary screen for SJ-GBM2 cells (AID 1347091); further: potency means the concentration at half of the fitted maximal effect
Procedure, shortened: as §1

[12] = qHTS of pediatric cancer cell lines to identify multiple opportunities for drug repurposing: Primary screen for A673 cells (AID 1347092); further: nearly all actives have a fitted effect of over 45% in size; further: potency means the concentration at half of the fitted maximal effect
Procedure, shortened: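 48 h compound exposure, A673, 500-1,000 cells/well, 37 degrees C/5% CO2. MIPE: 11-point, 0.78 nM-46 µM; NPC: 8-point, 0.59 nM-46 µM (final). Readout CellTiter-Glo luminescence after 15 min RT.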

[13] = target: T1, Tyrosine-protein phosphatase non-receptor type substrate 1 (Homo sapiens) + Leukocyte surface antigen CD47 (Homo sapiens) (UniProt P78324+Q08722); assay: CD47-SIRPalpha protein protein interaction - LANCE assay qHTS validation (AID 1347057; active means well fitted curve in the direction sought with a large enough effect in the signal ratio, with a control signal flat, not every such curve was filed as active; the % refers to the signal ratio; further: series mostly up to about 38 µM)
T1 sequence (P78324 whole entry, looked up): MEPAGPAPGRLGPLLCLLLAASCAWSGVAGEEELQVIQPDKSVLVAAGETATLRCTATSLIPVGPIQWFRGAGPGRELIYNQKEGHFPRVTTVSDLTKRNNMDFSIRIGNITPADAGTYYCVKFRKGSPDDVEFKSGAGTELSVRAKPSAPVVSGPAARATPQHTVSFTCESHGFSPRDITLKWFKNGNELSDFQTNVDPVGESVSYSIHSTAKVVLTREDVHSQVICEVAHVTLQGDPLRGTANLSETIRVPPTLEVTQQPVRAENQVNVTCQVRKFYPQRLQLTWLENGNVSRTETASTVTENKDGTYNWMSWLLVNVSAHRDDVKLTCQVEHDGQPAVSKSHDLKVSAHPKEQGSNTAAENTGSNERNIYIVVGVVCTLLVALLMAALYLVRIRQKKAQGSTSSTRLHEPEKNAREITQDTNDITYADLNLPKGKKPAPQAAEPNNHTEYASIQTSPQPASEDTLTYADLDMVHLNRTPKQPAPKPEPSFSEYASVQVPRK
T1 sequence (Q08722 whole entry, looked up): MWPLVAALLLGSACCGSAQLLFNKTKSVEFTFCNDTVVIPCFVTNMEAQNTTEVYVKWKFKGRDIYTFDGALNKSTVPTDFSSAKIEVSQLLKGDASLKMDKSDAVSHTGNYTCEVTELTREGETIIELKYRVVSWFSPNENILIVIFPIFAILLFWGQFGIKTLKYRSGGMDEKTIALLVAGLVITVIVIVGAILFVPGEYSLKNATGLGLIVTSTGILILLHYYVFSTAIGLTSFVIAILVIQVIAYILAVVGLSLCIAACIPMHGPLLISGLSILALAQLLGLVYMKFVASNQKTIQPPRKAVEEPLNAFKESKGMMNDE
Procedure, shortened: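 First, His-tagged CD47 and Eu-labelled anti-His antibody met the compound for 30 min; next, site-specifically biotinylated SIRPalpha was added for 30 min; finally streptavidin-APC was added before reading the TR-FRET ratio.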

[14] = target: T1, Tyrosine-protein phosphatase non-receptor type substrate 1 (Homo sapiens) + Leukocyte surface antigen CD47 (Homo sapiens); assay: CD47-SIRPalpha protein protein interaction - HTRF assay qHTS validation (AID 1347058; active means well fitted curve in the direction sought with a large enough effect in the signal ratio, not every such curve was filed as active; the % refers to the signal ratio;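 further: recombinant soluble extracellular CD47 with His tag and biotinylated SIRPalpha domains; series mostly up to about 38 µM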)
Procedure, shortened: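 TR-FRET read (Ch1/Ch2 ratio) of soluble extracellular CD47 and Avi-biotinylated SIRPalpha domains in PBS pH 7.4 with 0.05% IGEPAL; 7-point compound titration. Sequential 30 min room-temperature steps; non-biotinylated SIRPalpha as control inhibitor.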

[15] = target: T1, Tyrosine-protein phosphatase non-receptor type substrate 1 (Homo sapiens) + Leukocyte surface antigen CD47 (Homo sapiens); assay: CD47-SIRPalpha protein protein interaction - Alpha assay qHTS validation (AID 1347059);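 further: bead proximity luminescence from CD47 binding SIRPalpha after compound preincubation with SIRPalpha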
Procedure, shortened: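 Binding is measured by AlphaScreen proximity: Ni-NTA acceptor beads capture His-CD47, streptavidin donor beads capture biotin-SIRPalpha. Each of three additions (SIRPalpha with compound, CD47, beads) incubates 30 min at room temperature protected from light.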

[16] = target: Atrial natriuretic peptide receptor 2 (Homo sapiens) (UniProt P20594); assay: Natriuretic polypeptide receptor (hNpr2) antagonism - Pilot subtype selectivity assay (AID 1347050; calls by dose curve)
Chain of Atrial natriuretic peptide receptor 2 (Homo sapiens) (P20594 whole entry, looked up): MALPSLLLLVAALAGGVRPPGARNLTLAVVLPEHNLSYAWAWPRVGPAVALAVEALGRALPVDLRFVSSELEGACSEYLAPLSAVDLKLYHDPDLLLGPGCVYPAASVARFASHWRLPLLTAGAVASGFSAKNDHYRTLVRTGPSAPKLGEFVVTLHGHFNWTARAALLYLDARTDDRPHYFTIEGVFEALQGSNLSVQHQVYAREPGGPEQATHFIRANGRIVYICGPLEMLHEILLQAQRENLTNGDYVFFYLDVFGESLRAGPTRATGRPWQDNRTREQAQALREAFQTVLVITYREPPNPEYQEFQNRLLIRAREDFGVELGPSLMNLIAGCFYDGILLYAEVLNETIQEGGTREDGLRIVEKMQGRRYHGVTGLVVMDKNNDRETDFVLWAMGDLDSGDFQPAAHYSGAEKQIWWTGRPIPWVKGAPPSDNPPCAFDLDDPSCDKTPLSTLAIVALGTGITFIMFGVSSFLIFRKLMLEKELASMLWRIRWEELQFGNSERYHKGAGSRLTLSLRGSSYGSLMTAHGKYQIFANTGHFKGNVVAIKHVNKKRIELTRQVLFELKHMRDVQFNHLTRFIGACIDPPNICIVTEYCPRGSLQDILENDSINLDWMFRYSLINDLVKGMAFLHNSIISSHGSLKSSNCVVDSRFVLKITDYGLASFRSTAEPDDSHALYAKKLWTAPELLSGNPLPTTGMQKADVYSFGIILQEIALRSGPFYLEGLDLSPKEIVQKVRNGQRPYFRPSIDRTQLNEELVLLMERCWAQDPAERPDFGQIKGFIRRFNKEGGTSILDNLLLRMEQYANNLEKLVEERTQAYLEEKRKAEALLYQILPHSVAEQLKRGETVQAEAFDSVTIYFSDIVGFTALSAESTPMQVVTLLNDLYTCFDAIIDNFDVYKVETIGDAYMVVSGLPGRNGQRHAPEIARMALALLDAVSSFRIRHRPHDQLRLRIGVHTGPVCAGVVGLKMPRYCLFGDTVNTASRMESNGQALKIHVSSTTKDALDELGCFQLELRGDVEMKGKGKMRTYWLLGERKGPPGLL
Procedure, shortened: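 Pilot selectivity screen against hNpr2: HEK293 cGMP-sensor cells are treated with LOPAC1280 compounds, then with hNppC peptide at 1 nM final. The cGMP-driven luminescence change over 20 min at room temperature is the read-out.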

Compound | Potency [1] | Potency [2] | Potency [3] | outcome [4] | Potency [5] | Potency [6] | Potency [7] | Potency [8] | Potency [9] | Potency [10] | Potency [11] | Potency [12] | outcome [13] | outcome [14] | Potency [15] | Potency [16]
c1ccc(C2(c3ccccc3)CC2C2=NCCN2)cc1 (stereo unspecified) | inactive | inactive | inactive | inactive | inactive | inactive | inactive | inactive |  |  |  |  |  |  |  | 
C=CC(=O)NCNC(=O)C=C | inactive |  | inactive |  | inactive | inactive | inactive | inactive | inactive | inactive | inactive | inactive |  |  |  | 
Cc1cc(O)ccc1Cl | inactive |  | inactive |  | inactive | inactive | inactive | inactive | inactive | inactive | inactive | inactive |  |  |  | 
CCCCCCCCCC(CC)c1ccc(S(=O)(=O)O)cc1 (stereo unspecified) | inactive |  | inactive |  | inactive | inactive | inactive | inactive | inactive | inactive |  |  |  |  |  | 
C[N+](C)(C)CC(=O)O | inactive |  | inactive |  | inactive | inactive | inactive | inactive |  |  |  |  | inactive | inactive | inactive | 
Nc1ccc(Sc2ccc(N)cc2)cc1 | inactive |  | inactive |  | inactive | inactive | inactive | inactive | inactive | inactive | inactive |  |  |  |  | 
CCOCCOC(C)=O | inactive |  | inactive |  | inactive | inactive | inactive | inactive | inactive | inactive | inactive | inactive |  |  |  | 
O=[N+]([O-])c1c(Cl)c(Cl)cc(Cl)c1Cl | inactive |  | inactive |  | inactive | inactive | inactive | inactive | inactive | inactive | inactive | inactive |  |  |  | 
ClC1=C(Cl)[C@]2(Cl)[C@@H]3[C@@H]4C[C@@H]([C@H]5O[C@@H]45)[C@@H]3[C@@]1(Cl)C2(Cl)Cl | inactive |  | inactive |  | inactive | inactive | inactive | inactive | inactive | 38600 nM (active) |  |  |  |  |  | 
C[C@]12CC[C@H]3[C@@H](CCC4=CC(=O)CC[C@@]43C)[C@H]1CC[C@H]2O | 11800 nM (active) |  | inactive |  | inactive | inactive | inactive | inactive | inactive | inactive | inactive |  |  |  |  | 
CSCC[C@@H](NC(=O)[C@@H](Cc1ccccc1)NC(=O)CNC(=O)CNC(=O)[C@@H](N)Cc1ccc(O)cc1)C(=O)O | inactive |  | inactive |  | inactive | inactive | inactive | inactive | inactive | inactive | inactive | inactive |  |  |  | 
S=C(NC1CCCCC1)N1CCC(c2cnc[nH]2)CC1 | inactive | inactive | inactive | inactive | inactive | inactive | inactive | inactive |  |  |  |  | inactive | inactive | inactive | inactive
O=S(=O)(O)C(F)(F)C(F)(F)C(F)(F)C(F)(F)F | inactive |  | inactive |  | inactive | inactive | inactive | inactive | inactive | inactive | inactive | inactive |  |  |  | 
CN[C@@H]1Cc2cccc3[nH]c(=O)n(c23)C1 | inactive |  | inactive |  | inactive | inactive | inactive | inactive | inactive | inactive | inactive |  |  |  |  | 
O=C1C=CC[C@@H]2[C@H]3CCCN4CCC[C@@H](CN12)[C@@H]34 | inactive |  | inactive |  | inactive | inactive | inactive | inactive |  |  |  |  |  |  |  | 
Oc1ccc2c3c1O[C@H]1[C@@H](O)C=C[C@H]4[C@@H](C2)NCC[C@@]341 | inactive |  | inactive |  | inactive | inactive | inactive | inactive | inactive | inactive | inactive | inactive |  |  |  | 
O=c1[nH]c2ccc(Cl)cc2c(N[C@@H]2CN3CCC2CC3)c1-c1nc2ccccc2[nH]1 | 1660 nM (active) |  | 52.6 nM (active) |  | 1220 nM (active) | 122 nM (active) | 217 nM (active) | 863 nM (active) | 930 nM (active) | 743 nM (active) | 46.9 nM (active) | 296 nM (active) |  |  |  | 
Cc1c(C(=O)c2cccc3ccccc23)c2cccc3c2n1[C@H](CN1CCOCC1)CO3 | 7430 nM (active) | inactive |  | inactive |  |  |  |  | inactive | 23500 nM (active) | 14800 nM (active) | 23500 nM (active) |  |  |  | inactive
C1CCC(NC2CCCCC2)CC1 | inactive |  | inactive |  | inactive | inactive | inactive | inactive | inactive | inactive | inactive | inactive |  |  |  | 
C[C@]12CC[C@@H]3[C@@H](CCC4=CC(=O)CC[C@@H]43)[C@@H]1CC[C@@H]2OC(=O)CCc1ccccc1 | 5800 nM (active) |  | inactive |  | inactive | inactive | inactive | inactive | inactive | inactive | inactive |  |  |  |  | 
COCC1(CO)C(=O)C2CCN1CC2 (stereo unspecified) | inactive |  | inactive |  | inactive | inactive | 12200 nM (active) |  | 20800 nM (active) | 23500 nM (active) | 2090 nM (active) | 2350 nM (active) |  |  |  | 
CCCCCCCCc1ccc(O)cc1 | inactive |  | inactive |  | inactive | inactive | inactive | inactive |  | inactive |  |  |  |  |  | 
COCCOCCO | inactive |  | inactive |  | inactive | inactive | inactive | inactive | inactive | inactive | inactive | inactive |  |  |  | 
